# High-throughput results as filed in PubChem BioAssay.
# KCNQ2 enhance – enhances the rat KCNQ2 potassium channel; O88943; 310,000 compounds, 0.54% hits; B-score at 10 µM; CHO-K1 KCNQ2, FluxOR thallium flux fluorescence; active compounds read high;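 active = fluorescence ratio B-score at least 3 SD of library B-scores, with initial fluorescence B-score within 3 of them, cut at about 5.3 in these data; same plate scores as AID 2156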;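 also: B-score of peak minus minimum over baseline fluorescence ratio after K+ and Tl+ stimulus; positive B-score means potentiation of KCNQ2 with more thallium influx and brighter signal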
# Target sequence (O88943 whole entry, looked up): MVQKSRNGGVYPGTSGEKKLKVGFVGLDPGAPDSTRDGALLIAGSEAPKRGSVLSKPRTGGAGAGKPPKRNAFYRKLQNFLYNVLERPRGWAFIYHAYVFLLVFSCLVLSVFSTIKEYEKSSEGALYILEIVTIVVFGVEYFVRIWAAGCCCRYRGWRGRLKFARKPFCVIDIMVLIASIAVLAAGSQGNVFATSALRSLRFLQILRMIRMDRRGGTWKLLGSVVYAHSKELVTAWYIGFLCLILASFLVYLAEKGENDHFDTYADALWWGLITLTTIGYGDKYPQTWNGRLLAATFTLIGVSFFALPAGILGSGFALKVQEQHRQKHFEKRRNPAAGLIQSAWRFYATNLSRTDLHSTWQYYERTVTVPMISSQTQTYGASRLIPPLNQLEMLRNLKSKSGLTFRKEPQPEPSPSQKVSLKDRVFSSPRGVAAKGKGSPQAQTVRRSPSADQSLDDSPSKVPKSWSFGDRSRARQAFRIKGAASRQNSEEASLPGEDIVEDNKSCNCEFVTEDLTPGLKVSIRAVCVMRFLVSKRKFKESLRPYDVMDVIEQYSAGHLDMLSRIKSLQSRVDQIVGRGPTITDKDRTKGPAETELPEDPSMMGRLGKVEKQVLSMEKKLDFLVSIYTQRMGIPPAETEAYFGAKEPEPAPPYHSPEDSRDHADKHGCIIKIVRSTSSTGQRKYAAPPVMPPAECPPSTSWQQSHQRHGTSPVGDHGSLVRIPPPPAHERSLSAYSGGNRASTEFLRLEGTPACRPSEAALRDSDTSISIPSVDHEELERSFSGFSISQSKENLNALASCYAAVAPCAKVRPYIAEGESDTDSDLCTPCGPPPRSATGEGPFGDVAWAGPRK
# KCNQ2 inh – blocks the rat KCNQ2 potassium channel; CHO-K1 KCNQ2, FluxOR thallium flux, 20 min; active compounds read low; B-score at 10 µM; 310,000 compounds, 1.1% hits; AID 2156;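 active = fluorescence ratio B-score at most minus 3 library SDs, with starting brightness B-score within 2 library SDs, cut at about -5.5 in these data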
# KCNQ2 inh conf – rat KCNQ2 channel inhibition, confirmatory screen | shares compounds with KCNQ2 inh | activity change, negative = inhibition, % at 10 µM | 1,000 compounds, 57% hits | KCNQ2-expressing cells, thallium flux; active compounds read low;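 also: 0% = vehicle wells and values are ratio percent relative to vehicle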
# KCNQ1 spec – human KCNQ1 activity in KCNQ2 inhibitor specificity screen; shares compounds with KCNQ2 inh; KCNQ1-expressing cells, FluxOR thallium flux fluorescence; active compounds read low; activity change, negative = inhibition, % at 10 µM; 1,000 compounds, 15% hits; AID 493026;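 active = activity change at least 3 SD of negative controls below their mean in both duplicate wells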;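 also: CHO cells stably transfected with KCNQ1 and depolarized by potassium stimulus; peak minus minimum fluorescence over baseline after thallium addition; 0% = vehicle negative control and -100% = blank without thallium stimulus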
# CHO Tl ctr – activity in parental CHO cells lacking KCNQ2; shares compounds with KCNQ2 inh; thallium flux counter-screen; active compounds read low; activity change, % at 10 µM; 1,000 compounds, 14% hits;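 also: 0% = vehicle negative controls with stimulus buffer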
# KCNQ2 patch conf – blocks rat KCNQ2 current in automated patch clamp | calls only at 10 µM | 550 compounds, 49% hits | shares compounds with KCNQ2 inh | KCNQ2-expressing cells | AID 588531
# Starred values were filed as active, the others as inactive; i = inactive; . = no result shown; + = active, no number. Hits are enriched below; roughly 1.6% of the tested compounds scored in any of these assays. Unless noted, no rule for the calls is given here.
SMILES,KCNQ2 enhance,KCNQ2 inh,KCNQ2 inh conf,KCNQ1 spec,CHO Tl ctr,others
O=C(CCC(=O)N(CC(=O)NC1CCCC1)Cc1ccccc1Cl)Nc1nccs1,0.06,i,.,.,.,
O=C(O)c1ccc2c(c1)C1C=CCC1C(c1ccncc1)N2 (centres undefined),1.9,i,.,.,.,
CCN(CC)CC(O)CN(c1ccccc1)S(=O)(=O)c1ccc2ccccc2c1 (centres undefined),2,i,.,.,.,
COc1ccc(OC)c(NC(=S)N2CCN(Cc3ccccc3)CC2)c1,1,i,.,.,.,
COc1cc2c(cc1OC)C(C)N(C(=O)c1cccs1)CC2 (centres undefined),.,i,.,.,.,
COc1ccc(CNCC(O)(c2ccc(Cl)cc2)c2ccc(Cl)cc2)cc1,-7.7,-7.7*,i,i,i,
CN(CCCS(=O)(=O)[O-])c1ccc(/C=C/c2ccc3ccccc3[n+]2C)cc1,.,i,.,.,.,
CC(C)Nc1nc(NC(C)C)nc(SCCOC(=O)Nc2ccc(Cl)cc2Cl)n1,.,i,.,.,.,
CCSc1nc2ccccc2c(=O)n1Cc1ccc(F)cc1,.,i,.,.,.,
O=C(O)c1ccc(S(=O)(=O)/N=C2\C=C(Nc3ccccc3F)C(=O)c3ccccc32)cc1,3.3,i,.,.,.,
CC(C)(C)c1cc(C(c2cccnc2)N2CCN(CCO)CC2)cc(C(C)(C)C)c1O (centres undefined),-9.2,-9.2*,-26%*,i,i,KCNQ2 patch conf=i
COc1cccc(C(=O)NC(=S)Nc2ccccc2N2CCOCC2)c1,-8.7,-8.7*,-29%*,i,i,KCNQ2 patch conf=+
CCOC(=O)C1=C(C)NC(=O)NC1c1ccc(-c2ccc(Cl)cc2)o1 (centres undefined),0.05,i,.,.,.,
CCC(=O)N1CCN(c2ccc(NC(=O)COc3ccccc3[N+](=O)[O-])cc2)CC1,.,i,.,.,.,
Cc1cccc(NCc2nc3ccccc3n2Cc2ccccc2)c1,-8.4,-8.4*,i,i,i,
CCC(CC)NC(=O)c1oc2ccccc2c1COc1ccccc1,.,i,.,.,.,
O=C(CSc1ccc(F)cc1)Nc1ccc(N2CCOCC2)cc1,0.06,i,.,.,.,
O=C(Nc1nc2c(F)cccc2s1)c1ccco1,0.45,i,.,.,.,
Cc1ccc(NC(=O)C2CCN(S(=O)(=O)c3ccc4c(c3)CCCC(=O)N4)CC2)cc1N(C)C,0.7,i,.,.,.,
CCN(CC)c1ccc(C(=O)Nn2cnc3ccccc3c2=O)cc1,0.14,i,.,.,.,
Cc1ccc(S(=O)(=O)N(C)c2ccccc2C(=O)Nc2ccc(F)cc2F)cc1,-8.6,-8.6*,i,i,i,
COc1cccc(OC)c1C(=O)Nc1ccccc1Sc1ccccc1,-7,-7*,i,i,i,
COc1ccc(C(=O)O)cc1S(=O)(=O)NCCN(C)C,.,i,.,.,.,
N#Cc1nc(COc2ccc(F)cc2)oc1N1CCCC1,.,i,.,.,.,
O=C(Cc1csc(-c2ccccc2)n1)NCc1ccc(F)cc1,.,i,.,.,.,
SMILES,KCNQ2 enhance,KCNQ2 inh,KCNQ2 inh conf,KCNQ1 spec,CHO Tl ctr,others
COC(=O)/C(C#N)=C/c1c(-c2ccccc2)nc2n1CCS2,.,i,.,.,.,
Cc1nnc(NC(=O)CCSc2ccc(Cl)cc2)s1,0.14,i,.,.,.,
CCCCCCc1nc(C(N)=O)c2[nH]c(=O)n(-c3ccc(OCC)cc3)c2n1,.,i,.,.,.,
COc1cccc(C(=O)N2C(C(=O)O)CSC2c2ccccc2Cl)c1 (centres undefined),0.69,i,.,.,.,
Cn1c2ccccc2c2c(C(=O)NCc3ccco3)cn(C3CCCCC3)c(=O)c21,-9.8,-9.8*,-26%*,i,i,KCNQ2 patch conf=+
Cn1nc(C(F)(F)F)c2cc(NC(=O)OCc3ccc(F)cc3)sc21,4.4,i,.,.,.,
O=C(NCCCN1CCN(c2ccc(F)cc2)CC1)NC12CC3CC(CC(C3)C1)C2,-8.2,-8.2*,i,i,i,
CCOc1cc2sc(N3CCC(C(=O)NCCCN4CCCC4=O)CC3)nc2cc1Br,0.2,i,.,.,.,
O=C(CSc1nc2ccccc2c(=O)n1NC(=O)c1ccccc1)c1ccccc1,-12,-12*,-16%*,i,i,KCNQ2 patch conf=+
O=C(O)c1cnc(-c2ccccc2)nc1Oc1ccc(Cl)cc1,-7.5,-7.5*,-20%*,i,i,KCNQ2 patch conf=+
Cc1ccc(N2CC(C(=O)OCc3nc(N)nc(Nc4ccccc4C)n3)CC2=O)cc1 (centres undefined),0.86,i,.,.,.,
CN(C)NC(=S)NC1(C)CCS(=O)(=O)C1 (centres undefined),.,i,.,.,.,
O=C(CNC(=O)c1cccs1)OCC(=O)c1ccccc1Cl,1.1,i,.,.,.,
CCCCc1ccc(NC(=O)CC(C)=O)cc1,1,i,.,.,.,
CC1=C(C(=O)OCCNC(=O)c2ccccc2O)C(c2ccccc2[N+](=O)[O-])C(C(=O)OCC2CCCO2)=C(C)N1 (centres undefined),0.36,i,.,.,.,
COc1cc(C(=O)COC(=O)C2CCN(c3ccc(C(F)(F)F)cn3)CC2)ccc1OC(F)F,-9.9,-9.9*,i,i,i,
CN(C)c1ccc(C(=O)c2ccccc2C(=O)O)c(O)c1,0.86,i,.,.,.,
COc1ccc2c(c1)c1ncn(CCN3CCCC3)c(=O)c1n2C,1.2,i,.,.,.,
Cc1c(CCOC(=O)CC23CC4CC(CC(C)(C4)C2)C3)sc[n+]1CC(=O)c1ccccc1,-7.8,-7.8*,i,i,i,
Cc1cccc(/C=N/NC(=O)c2ccccc2OCc2cccc(Br)c2)n1,.,i,.,.,.,
CSc1cccc(CN2CCCC(CO)(Cc3cccc(Cl)c3)C2)c1 (centres undefined),-7,-7*,i,i,i,
O=C(OCC(=O)N(C1CCCCC1)C1CCCCC1)c1ccccc1O,-7.3,-7.3*,-36%*,i,i,KCNQ2 patch conf=+
Cc1c(OCC(=O)N[C@@H](Cc2ccccc2)C(=O)O)ccc2c1oc(=O)c1ccccc12,.,i,.,.,.,
C/C(=N/NS(=O)(=O)c1ccc(CC(C)C)cc1)c1ccncc1,.,i,.,.,.,
COc1ccc(/C=N/NC(=O)c2cccnc2)cc1O,-7.2,-7.2*,i,i,i,
SMILES,KCNQ2 enhance,KCNQ2 inh,KCNQ2 inh conf,KCNQ1 spec,CHO Tl ctr,others
CCOCCCN(C(=O)c1snc(C(N)=O)c1N)C(C(=O)NCCC(C)C)c1ccc(Cl)cc1 (centres undefined),.,i,.,.,.,
CCOc1ccc(Nc2nc(NCC3CCCO3)c3ccccc3n2)cc1 (centres undefined),-6.7,-6.7*,i,i,i,
Cc1nc2ncnn2c(C)c1Cc1cccc(C(F)(F)F)c1,0.45,i,.,.,.,
O=C(COc1ccccc1)Nc1nnc(-c2ccc3c(c2)CCCC3)o1,.,i,.,.,.,
O=C(CN(c1ccc2c(c1)OCCO2)S(=O)(=O)c1ccccc1)N1CCN(Cc2ccccc2)CC1,.,i,.,.,.,
NC(=O)c1cc2ccncc2c2ccccc12,0.81,i,.,.,.,
COc1cc(C(=O)Nc2cc(-c3ccccc3)[nH]n2)cc(OC)c1OC,-6.6,-6.6*,-25%*,i,i,KCNQ2 patch conf=i
Cc1ccc(S(=O)(=O)N(C)c2ccccc2C(=O)NC2CCCC2)cc1,.,i,.,.,.,
Cc1ccsc1/C=N/NC(=O)C1CC(=O)N(c2ccccc2)C1 (centres undefined),.,i,.,.,.,
O=C(c1cc(COc2ccccc2)on1)N1CCCC(CN2CCOCC2)C1 (centres undefined),.,i,.,.,.,
Cc1sc(NC(=O)c2ccco2)c(C(c2cccnc2)N2CCN(c3ccc(F)cc3)CC2)c1C (centres undefined),-10,-10*,-29%*,i,i,KCNQ2 patch conf=i
